High-throughput results: PubChem, several laboratories
Only some compounds are listed: those with a hit (about 3.3% of all), similar ones and a draw of the others.
14-3-3 Bad inh: disrupts binding of bovine 14-3-3 zeta to phospho-Bad peptide | P63103 | TR-FRET 14-3-3zeta/Dy647-pBad peptide displacement, 1 h | inhibition, % at 21.7 µM | actives 0.71% (n = 220,000);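 active means inhibition above about 70%, limit read from the data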;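 further: 0% = full 14-3-3 plus peptide FRET controls and 100% = background without 14-3-3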
Target sequence (P63103 whole entry, looked up): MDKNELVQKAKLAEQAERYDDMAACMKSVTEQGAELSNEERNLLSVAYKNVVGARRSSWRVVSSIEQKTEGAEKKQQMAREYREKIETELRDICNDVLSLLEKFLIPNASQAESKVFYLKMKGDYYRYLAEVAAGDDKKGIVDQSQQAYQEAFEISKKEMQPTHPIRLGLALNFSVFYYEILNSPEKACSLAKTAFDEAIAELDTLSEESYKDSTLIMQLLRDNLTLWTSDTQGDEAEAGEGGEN
Mcl1-Noxa inh: disrupts binding of human Mcl-1 to Noxa peptide. TR-FRET Mcl-1/Noxa peptide binding, 2 h. actives 1.5% (n = 220,000). AID 1022. inhibition, % at 21.7 µM. Q07820;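 active means compounds that cut the protein-peptide binding signal by more than 50% relative to plate controls in a single-dose test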;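 further: His-tagged Mcl-1 with rhodamine Noxa BH3 peptide and terbium anti-His antibody; 0% = Mcl-1 plus Noxa peptide wells and 100% = peptide-only wells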
Target sequence (Q07820 whole entry, looked up): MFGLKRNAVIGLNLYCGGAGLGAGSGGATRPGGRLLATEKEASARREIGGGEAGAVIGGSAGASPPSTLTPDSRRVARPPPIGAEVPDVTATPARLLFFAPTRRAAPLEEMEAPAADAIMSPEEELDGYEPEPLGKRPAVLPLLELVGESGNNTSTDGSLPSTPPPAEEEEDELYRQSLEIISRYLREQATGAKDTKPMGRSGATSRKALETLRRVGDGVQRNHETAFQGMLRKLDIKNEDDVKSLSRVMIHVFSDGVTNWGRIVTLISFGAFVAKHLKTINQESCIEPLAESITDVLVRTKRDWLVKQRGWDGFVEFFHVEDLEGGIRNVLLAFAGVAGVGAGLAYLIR
eIF4E 4G PPI: blocks eIF4E binding to eIF4G | TR-FRET eIF4E-eIF4GI(517-606) binding, 2 h | inhibition, % at 21.7 µM | AID 782 | P63073+Q04637 | actives 0.37% (n = 220,000);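 further: 0% = full FRET control wells and 100% = background wells lacking eIF4GI fragment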
Mcl-1 Bim block: inhibitors of Bim-Mcl-1 interaction, human | Bead-based flow cytometry, Bim peptide-Mcl-1 binding | inhibition, % at 10 µM | actives 0.1% (n = 190,000) | AID 1009; in the data active means inhibition above about 40%;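 further: 0% = no compound tracer wells and 100% = peptide blocker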
p47phox inh: p47phox (human) inhibition; P14598; p47phox/p22phox peptide binding, fluorescence polarization, 2 h; inhibition, % at 24.7 µM; actives 0.53% (n = 220,000); AID 1274;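 further: 0% = p47phox with labelled peptide and 100% = labelled peptide alone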
Mcl1 Bid PPI: disrupts binding of human Mcl-1 to Bid peptide | Q07820 | TR-FRET Mcl-1/Bid-Dy647 peptide binding, 1536-well | inhibition, % at 21.7 µM | actives 0.97% (n = 220,000) | AID 1021;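 active means compounds that cut the binding signal by more than half at the single screening dose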;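 further: His-tagged Mcl-1 with europium anti-His antibody binding Bid BH3 peptide; 0% = Mcl-1 plus peptide wells and 100% = peptide-only wells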
* = called active by the depositor; nt = not tested or not shown.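 How the source made its calls, unless noted: active means inhibition above about 30% (limit read from the data); inactive means the rest.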

SMILES	14-3-3 Bad inh	Mcl1-Noxa inh	eIF4E 4G PPI	Mcl-1 Bim block	p47phox inh	Mcl1 Bid PPI
O=S(=O)(Nc1ccncc1Cl)c1ccc2ccccc2c1	72*	-3	2	0	-5	-17
NC(=O)c1ccc(Nc2nnc(-c3ccc(O)cc3)c3ccccc23)cc1	25	52*	-3	-4	-11	13
Cc1cc(C)nc(/N=C(\N)N2CCCCCC2)n1	-1	-6	-5	-5	-16	-13
COc1ccccc1NC(=S)N1CCN(c2nc(-c3ccccc3)cs2)CC1	-12	-10	-1	0	-31	-58
CC1CCN(C(c2ccc(N(C)C)cc2)c2nnnn2C(C)(C)C)CC1 (centres undefined)	-2	78*	-4	0	-7	0
Cc1c(CCC(=O)O)c(=O)oc2c(C)c(OCc3cc4c(cc3Cl)OCO4)ccc12	-5	58*	-14	nt	3	-31
O=C(NCCNC1CCN(Cc2ccccc2)CC1)c1cccs1	71*	7	-12	-1	-2	8
CCSC1=NC2(CCCCC2)Nc2sc3c(c21)CCCC3	16	20	-2	3	7	74*
COc1ccc(CNC(=O)C2CCC(CNc3c(N4CCC(C)CC4)c(=O)c3=O)CC2)cc1 (centres undefined)	-2	-18	1	nt	-9	-7
CC1CCCCC1NC(=O)c1cc2ccccc2o1 (centres undefined)	0	2	-3	-4	-9	-44
Cc1nn(CC(=O)NCc2cc3ccccc3[nH]2)c(C)c1[N+](=O)[O-]	-20	12	4	0	-5	-65
O=C(NCCCn1ccnc1)c1cc(-c2cccc(O)c2)on1	-2	-17	2	nt	-6	-34
COc1ccc(C(=O)N2CCN(C3CCN(Cc4ccccc4)CC3)CC2)cc1OC	58	23	-10	1	2	58*
O=c1oc2cc([N+](=O)[O-])ccc2nc1/C=C(O)/C=C/c1ccccc1	2	72*	3	nt	-142	-75
CCOC(=O)C1=NOC2C3CC(C12)C1C(=O)N(CCc2ccc(OC)c(OC)c2)C(=O)C31 (centres undefined)	0	1	-2	nt	-13	-57
Cc1nc(SCC(=O)NC(=O)NC(C)(C)C)nc(C)c1C	-2	-21	-11	nt	-11	-17
Cc1cc(C)c2c(=O)n(CC(=O)NCCCN3CCN(c4ccccc4F)CC3)sc2n1	13	34	9	-5	51*	-55
CCCCC(=O)Nc1ccccc1N1CCOCC1	-5	18	1	0	8	-25
CCC1=NN2C(=N)/C(=C\c3ccc(OCc4cc(=O)n5nc(CC)sc5n4)c(OC)c3)C(=O)N=C2S1	4	94*	21	2	-27	-66
O=C(NC(=S)N(CC1CCC1)CC1CCCO1)c1cccc([N+](=O)[O-])c1 (centres undefined)	-8	-5	-3	-1	-5	-43
Clc1ccc(-c2c(C3=NCCCN3)nnn2-c2ccc(Cl)cc2)cc1	-5	7	-2	nt	-7	-28
COc1ccc(C(=O)c2ccccc2)c(OCC(=O)N(C)C)c1	-5	-3	-1	4	5	-8
O=C(NCc1ccco1)c1ccc(N2CCCC2=O)cc1	0	12	-9	11	-18	-21
NC(=O)CC(NC(=O)Cc1ccc(Br)cc1)c1ccc(NC2CCC2)c([N+](=O)[O-])c1 (centres undefined)	0	51*	1	nt	0	-50
CCOc1ccccc1NC(=O)c1ccc([N+](=O)[O-])cc1	-3	1	-1	-2	-9	-20
SMILES	14-3-3 Bad inh	Mcl1-Noxa inh	eIF4E 4G PPI	Mcl-1 Bim block	p47phox inh	Mcl1 Bid PPI
C/C(=N/NC(=O)c1cc(O)c(O)c(O)c1)c1ccc([N+](=O)[O-])cc1	-3	59*	3	8	-4	-50
CCCCCCCCCCCCCCCC(O)C(N)CO (centres undefined)	12	26	-21	0	84*	66*
CCOc1ccc2nc(NC(=O)C3CCCN(S(=O)(=O)c4cccc5nonc45)C3)sc2c1 (centres undefined)	1	45	-1	-6	-15	59*
CCC(CO)NCC(O)COCc1ccc2c(c1)OCO2 (centres undefined)	2	11	-2	2	-3	4
O=C(Nc1ccccc1C(=O)O)c1cccc(NC(=O)c2ccc(Br)o2)c1	8	36	-3	-2	-16	16
Cc1cc(C(=O)O)cc(Br)c1N	0	2	1	1	-2	-12
CC(C)N(Cc1nc(-c2ccccc2)no1)C(=O)c1ccc([N+](=O)[O-])cc1	-9	11	-3	0	3	-21
NC(=O)CC[C@@H]1NC(=O)[C@H](CO)NC(=O)c2cc([N+](=O)[O-])cc(I)c2NCCC[C@@H](C(N)=O)NC(=O)[C@H](Cc2ccc(O)cc2)NC1=O	5	62*	-1	0	-13	41
CCCCNC(=O)CSc1nc2ccsc2c(=O)n1CCCC(=O)NCCc1ccc(S(N)(=O)=O)cc1	5	15	-2	0	31*	1
O=C(N1CCOCC1)C12CC3CC(C1)CC(c1ccccc1)(C3)C2	12	-5	-3	-3	-14	-20
Cc1ccccc1-c1ccc(Nc2ccc(N3CCOCC3)cc2)nn1	43	69*	4	1	12	12
Cc1ccnc(NC(c2ccccc2O)c2oc(CO)cc(=O)c2O)c1 (centres undefined)	18	70*	12	0	-4	10
COc1ccc(Cl)cc1C(Nc1cccnc1)c1ccc2cccnc2c1O (centres undefined)	28	46	27	0	5	97*
c1ccc(Nc2cccc(Nc3ccccc3)n2)cc1	-6	72*	4	32	-15	-21
O=C(Nc1ccc(Cl)cc1)Nc1ccc(N2CCOCC2)cc1	0	nt	-3	-5	-8	-19
CCOC(=O)c1cc(C)sc1/N=C/C1=C(O)CCCC1=O	-8	19	-4	-3	-6	-39
COc1cc(NC(=O)c2ccccc2)c(OC)cc1NC(=O)Cc1cccs1	1	61*	39*	0	-3	-108
CC(C)S(=O)(=O)c1cnc(-c2ccccn2)nc1N	9	-12	3	nt	0	-6
N#Cc1ccc(-c2ccccc2)nc1SCC(=O)c1cc2ccccc2oc1=O	20	21	-27	-3	-17	64*
CC1(C)CC(=O)C=C(NCCc2c[nH]c3ccccc23)C1	-2	11	-5	nt	-23	-25
Cn1ncc(Cl)c1C(=O)N1CCOCC1	-7	-10	-4	4	-4	-28
O=C(O)c1ccc(-c2nc(-c3ccc(Cl)c(Cl)c3)cs2)cc1	8	-2	2	-1	-11	5
Cn1ccnc1C1CCCCN1C(=O)c1cc(COc2ccc(F)cc2Cl)on1 (centres undefined)	-3	0	-2	2	0	-8
C#CCOCCOCCOCCNc1nc(N2CCN(C(=O)Cn3cc(CCCN=C(N)N)nn3)CC2)nc(N2CCN(C(=O)Cn3cc(CCCN=C(N)N)nn3)CC2)n1	88*	42	3	-1	15	58*
Cc1ccc(N=Nc2c(N)[nH]n3c(=O)cc(-c4ccccc4)nc23)cc1	11	81*	-28	0	-4	76*
